According to PubChem BioAssay AID1159580 (chemical genetic matrix, 2015):
“And” between values parts separate entries of the source, which are not always exact repeats. Equal values may be shown once. The campaign covered roughly 5,500 compounds. About 2,000 (36%) were called active. Not shown: some 18% with an inconclusive outcome. No stated cut-off is given here; in the data, active means normalized growth mostly below about 0.91 (no sharp cut-off); inconclusive means no clear call, values can overlap the other calls; inactive means mostly above about 0.92. The list shows a part of the results.

Assay: chemical genetic growth profiling, strain panel (AID 1159580);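 further: tested at 20 µM; growth read once vehicle control cultures reached saturation at 30 °C; 1 = growth at the plate median or of vehicle wells; lower values mean less growth of the strain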
Conditions: S. cerevisiae deletion strains, growth OD

Measured: normalized growth

O=c1c(-c2ccc(O)cc2)coc2cc(O)cc(O)c12
inactive: locus YAL013W, strain DEP1, hits give low values 1.03 | locus YAL021C, strain ccr4, hits give low values 1.01 | locus YAL026C, strain drs2, hits give low values 1.02 | locus YAL030W, strain snc1, hits give low values 1.01 | locus YAL040C, strain CLN3, hits give low values 0.968 | locus YBL061C, strain skt5, hits give low values 1.01 | locus YBR009C, strain hhf1, hits give low values 1.01 | locus YBR021W, strain FUR4, hits give low values 1 | locus YBR023C, strain chs3, hits give low values 1.01 | locus YBR171W, strain sec66, hits give low values 1.01 | locus YBR229C, strain ROT2, hits give low values 1.02 | locus YBR231C, strain swc5, hits give low values 1.01 | locus YBR279W, strain paf1, hits give low values 1 | locus YCL011C, strain gbp2, hits give low values 1.01 | locus YCL016C, strain dcc1, hits give low values 1.01 | locus YCL029C, strain bik1, hits give low values 1.03 | locus YCL061C, strain MRC1 (second series), hits give low values 1 | locus YCL061C, strain MRC1, hits give low values 1 | locus YCL069W, strain vba3, hits give low values 1.02 | locus YCR088W, strain abp1, hits give low values 1.02 | locus YDL005C, strain med2, hits give low values 1 | locus YDL035C, strain GPR1, hits give low values 1.07 | locus YDL040C, strain nat1, hits give low values 1.01 | locus YDL074C, strain BRE1, hits give low values 1.14 | locus YDL101C, strain DUN1, hits give low values 1.03 | locus YDL185W, strain tfp1, hits give low values 1.02 | locus YDL192W, strain arf1, hits give low values 1.04 | locus YDR001C, strain nth1, hits give low values 1.01 | locus YDR069C, strain doa4, hits give low values 1.01 | locus YDR101C, strain arx1, hits give low values 1 | locus YDR137W, strain rgp1, hits give low values 0.983 | locus YDR150W, strain NUM1, hits give low values 0.996 | locus YDR159W, strain sac3, hits give low values 1.02 | locus YDR162C, strain NBP2, hits give low values 1.04 | locus YDR195W, strain ref2 1.03 | locus YDR297W, strain sur2, hits give low values 1.01 | locus YDR318W, strain mcm21, hits give low values 1.02 | locus YDR334W, strain swr1, hits give low values 0.989 | locus YDR335W, strain msn5, hits give low values 1.02 | locus YDR363W, strain ESC2, hits give low values 0.994 | locus YDR388W, hits give low values 1.03 | locus YDR392W, strain spt3, hits give low values 0.989 | locus YDR502C, strain sam2, hits give low values 1.02 | locus YEL003W, strain gim4, hits give low values 1.01 | locus YEL037C, strain rad23, hits give low values 1.01 | locus YEL061C, strain CIN8 (second series), hits give low values 1.01 | locus YER002W, strain NOP16, hits give low values 0.996 | locus YER015W, strain faa2, hits give low values 1.01 | locus YER016W, strain bim1, hits give low values 1.01 | locus YER110C, hits give low values 1.04 | locus YER111C, strain swi4, hits give low values 1.03 | locus YER155C, strain BEM2 (second series), hits give low values 1.02 | locus YER155C, strain BEM2, hits give low values 1.03 | locus YER167W, strain BCK2, hits give low values 1.03 | locus YFR010W, strain ubp6, hits give low values 0.995 | locus YGL078C, strain dbp3, hits give low values 1.03 | locus YGL086W, strain mad1, hits give low values 1.01 | locus YGL167C, strain pmr1, hits give low values 1.01 | locus YGL173C, strain kem1, hits give low values 1.01 | locus YGL227W, strain vid30, hits give low values 1.01 | locus YGL240W, strain doc1, hits give low values 1.01 | locus YGL248W, strain PDE1, hits give low values 1.07 | locus YGL253W, strain hxk2, hits give low values 1 | locus YGR078C, strain PAC10, hits give low values 1.06 | locus YGR135W, strain pre9, hits give low values 1.05 | locus YGR252W, strain gcn5, hits give low values 0.958 | locus YHR013C, strain ard1, hits give low values 1.03 | locus YHR027C, strain rpn1, hits give low values 1.01 | locus YHR030C, strain SLT2, hits give low values 0.984 and 1.04 | locus YHR079C, strain IRE1 (second series), hits give low values 1.02 | locus YHR079C, strain IRE1, hits give low values 1.01 | locus YHR094C, strain hxt1, hits give low values 1.04 | locus YHR129C, strain ARP1, hits give low values 1.05 | locus YHR142W, strain chs7, hits give low values 0.991 | locus YHR200W, strain rpn10, hits give low values 1.02 | locus YIL066C, strain RNR3, hits give low values 1.05 | locus YIL073C, strain SPO22, hits give low values 1.13 | locus YIL125W, strain kgd1, hits give low values 1.03 | locus YIR030C, strain dcg1, hits give low values 1.03 | locus YJL092W, strain hpr5, hits give low values 1.01 | locus YJL095W, strain BCK1 (second series), hits give low values 1.01 | locus YJL095W, strain BCK1, hits give low values 1.11 and 1.05 | locus YJL115W, strain asf1, hits give low values 0.999 | locus YJL129C, strain trk1, hits give low values 0.997 | locus YJL134W, strain LCB3, hits give low values 1.03 | locus YJL154C, strain vps35, hits give low values 1 | locus YJL164C, strain tpk1, hits give low values 0.95 | locus YJL166W, strain qcr8, hits give low values 1 | locus YJL168C, strain set2, hits give low values 1.03 | locus YJL187C, strain SWE1 (second series), hits give low values 1.05 | locus YJL187C, strain SWE1, hits give low values 1 | locus YJR066W, strain TOR1, hits give low values 0.999 | locus YKL009W, strain mrt4, hits give low values 1.04 | locus YKL068W, hits give low values 1 | locus YKL085W, strain MDH1 (second series), hits give low values 1.02 | locus YKL085W, strain MDH1, hits give low values 1.02 | locus YKL160W, strain elf1, hits give low values 1 | locus YKL190W, strain CNB1, hits give low values 1.02 | locus YKR001C, strain vps1, hits give low values 1.03 | locus YKR026C, strain gcn3, hits give low values 1.02 | locus YKR091W, strain srl3, hits give low values 1.01 | locus YLL001W, strain dnm1, hits give low values 1.02 | locus YLL026W, hits give low values 1.02 | locus YLL041C, strain sdh2, hits give low values 1 | locus YLR027C, strain aat2, hits give low values 1.01 | locus YLR039C, strain RIC1, hits give low values 1.21 | locus YLR058C, strain SHM2, hits give low values 1.05 | locus YLR102C, strain apc9, hits give low values 1.03 | locus YLR113W, strain HOG1, hits give low values 1.07 | locus YLR221C, strain rsa3, hits give low values 1 | locus YLR258W, strain gsy2, hits give low values 1.01 | locus YLR262C, strain YPT6 (second series), hits give low values 1.01 | locus YLR268W, strain sec22, hits give low values 1.03 | locus YLR320W, strain mms22, hits give low values 1 | locus YLR342W, strain FKS1, hits give low values 1.01 | locus YLR357W, strain rsc2, hits give low values 0.987 | locus YLR370C, strain arc18, hits give low values 1.01 | locus YLR371W, strain rom2, hits give low values 1.06 | locus YLR384C, strain iki3, hits give low values 1.02 | locus YLR418C, strain cdc73, hits give low values 1.05 | locus YML016C, strain PPZ1, hits give low values 1.03 | locus YML032C, strain rad52, hits give low values 1.02 | locus YML120C, strain ndi1, hits give low values 1.02 | locus YML124C, strain tub3, hits give low values 1.02 | locus YMR058W, strain fet3, hits give low values 1.01 | locus YMR078C, strain ctf18, hits give low values 1.03 | locus YMR125W, strain sto1, hits give low values 1.01 | locus YMR129W, hits give low values 1.01 | locus YMR205C, strain PFK2, hits give low values 1.02 | locus YMR223W, strain ubp8, hits give low values 1.03 | locus YMR231W, strain pep5, hits give low values 1 | locus YMR263W, strain SAP30, hits give low values 1.03 | locus YMR307W, strain GAS1, hits give low values 1.17 and 0.992 | locus YNL067W, strain RPL9B, hits give low values 1.03 | locus YNL071W, strain lat1, hits give low values 1.02 | locus YNL128W, strain TEP1, hits give low values 1.06 | locus YNL175C, strain NOP13, hits give low values 1.01 | locus YNL183C, strain NPR1, hits give low values 0.993 | locus YNL197C, strain WHI3, hits give low values 1.01 | locus YNL209W, strain ssb2, hits give low values 0.996 | locus YNL224C, strain SQS1, hits give low values 1 | locus YNL233W, strain BNI4, hits give low values 1.08 | locus YNL248C, strain rpa49, hits give low values 0.999 | locus YNL250W, strain rad50, hits give low values 1.04 | locus YNL271C, strain bni1, hits give low values 1.02 | locus YNL298W, strain CLA4, hits give low values 1.04 | locus YNL307C, strain MCK1, hits give low values 1.06 | locus YNL322C, strain KRE1 (second series), hits give low values 1.01 | locus YNL322C, strain KRE1, hits give low values 0.996 | locus YNR049C, strain mso1, hits give low values 1.01 | locus YNR052C, strain pop2, hits give low values 1.05 | locus YOL006C, strain TOP1, hits give low values 1.26 | locus YOL012C, strain htz1 0.919 | locus YOL147C, strain pex11, hits give low values 1.01 | locus YOR001W, strain rrp6, hits give low values 1.01 | locus YOR061W, strain CKA2, hits give low values 1.04 | locus YOR069W, strain VPS5, hits give low values 1.03 | locus YOR070C, strain gyp1, hits give low values 1 | locus YOR080W, strain dia2, hits give low values 1.01 | locus YOR083W, strain WHI5 (second series), hits give low values 1.03 | locus YOR083W, strain WHI5, hits give low values 0.997 | locus YOR106W, strain vam3, hits give low values 0.977 | locus YOR136W, strain idh2, hits give low values 1.03 | locus YOR144C, strain elg1, hits give low values 1.02 | locus YOR184W, strain ser1, hits give low values 1 | locus YOR231W, strain MKK1, hits give low values 1.04 | locus YOR265W, strain rbl2, hits give low values 1.01 | locus YOR270C, strain vph1, hits give low values 0.982 | locus YOR290C, strain snf2, hits give low values 0.989 | locus YOR316C, strain cot1, hits give low values 1.02 | locus YPL051W, strain arl3, hits give low values 0.989 | locus YPL055C, strain LGE1, hits give low values 1.08 and 1.02 | locus YPL078C, strain atp4, hits give low values 1.01 | locus YPL106C, strain sse1, hits give low values 1.02 | locus YPL240C, strain hsp82, hits give low values 0.992 | locus YPL241C, strain CIN2, hits give low values 1 | locus YPL256C, strain CLN2, hits give low values 1.05 | locus YPR119W, strain clb2, hits give low values 1.03 | locus YPR141C, strain kar3, hits give low values 1.02 | locus YPR163C, strain tif3, hits give low values 1.04 | locus YPR167C, strain met16, hits give low values 1.03 | strain wtn01, hits give low values 1.02
